About 2,000 (36%) of roughly 5,500 compounds were called active. Inconclusive results (about 18%) are left out. Cut-off read from the data, not from the text of the source: active = normalized growth mostly below about 0.91 (no sharp cut-off); inconclusive = no clear call, values can overlap the other calls; inactive = mostly above about 0.92. The list shows a part of the results. Where a SMILES comes first, the peptide text is derived from it. Bridges are numbered along the chain shown (N, C = ends). [ ]: non-standard residue; d: D form. The star is where a group is joined. Octanoyl(6-Me) = CCC(C)CCCCC(=O)*; Dab = NCC[CH](N)C(=O)O
Assay: chemical genetic growth profiling, strain panel (AID 1159580);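 note: tested at 20 µM; growth read once vehicle control cultures reached saturation at 30 °C; 1 = growth at the plate median or of vehicle wells; lower values mean less growth of the strain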
Conditions: growth OD

Measured: normalized growth

CCC(C)CCCCC(=O)NC(CCN)C(=O)NC(C(=O)NC(CCN)C(=O)NC1CCNC(=O)C(C(C)O)NC(=O)C(CCN)NC(=O)C(CCN)NC(=O)C(CC(C)C)NC(=O)C(Cc2ccccc2)NC(=O)C(CCN)NC1=O)C(C)O (configuration not stated) ({Octanoyl(6-Me)}-[Dab]T[Dab][Dab][Dab]FL[Dab][Dab]T; lactam 4-C; configuration not given here)
inactive: S. cerevisiae deletion strains, locus YJR075W, strain HOC1, active compounds read low 0.997 | S. cerevisiae deletion strains, locus YKL009W, strain mrt4, active compounds read low 0.99 | S. cerevisiae deletion strains, locus YKL068W, active compounds read low 1 | S. cerevisiae deletion strains, locus YKL085W, strain MDH1 (second series), active compounds read low 0.998 | S. cerevisiae deletion strains, locus YKL085W, strain MDH1, active compounds read low 0.998 | S. cerevisiae deletion strains, locus YKL160W, strain elf1, active compounds read low 0.97 | S. cerevisiae deletion strains, locus YKL190W, strain CNB1, active compounds read low 0.991 | S. cerevisiae deletion strains, locus YKR001C, strain vps1, active compounds read low 0.987 | S. cerevisiae deletion strains, locus YKR026C, strain gcn3, active compounds read low 1 | S. cerevisiae deletion strains, locus YKR091W, strain srl3, active compounds read low 1.01 | S. cerevisiae deletion strains, locus YLL001W, strain dnm1, active compounds read low 0.989 | S. cerevisiae deletion strains, locus YLL026W, active compounds read low 1.02 | S. cerevisiae deletion strains, locus YLL041C, strain sdh2, active compounds read low 0.995 | S. cerevisiae deletion strains, locus YLR027C, strain aat2, active compounds read low 0.988 | S. cerevisiae deletion strains, locus YLR039C, strain RIC1, active compounds read low 1.04 | S. cerevisiae deletion strains, locus YLR058C, strain SHM2, active compounds read low 1 | S. cerevisiae deletion strains, locus YLR102C, strain apc9, active compounds read low 1.01 | S. cerevisiae deletion strains, locus YLR113W, strain HOG1, active compounds read low 0.986 | S. cerevisiae deletion strains, locus YLR221C, strain rsa3, active compounds read low 0.988 | S. cerevisiae deletion strains, locus YLR258W, strain gsy2, active compounds read low 0.978 | S. cerevisiae deletion strains, locus YLR262C, strain YPT6 (second series), active compounds read low 1.04 | S. cerevisiae deletion strains, locus YLR262C, strain YPT6, active compounds read low 1.05 | S. cerevisiae deletion strains, locus YLR268W, strain sec22, active compounds read low 1.05 | S. cerevisiae deletion strains, locus YLR320W, strain mms22, active compounds read low 0.957 | S. cerevisiae deletion strains, locus YLR330W, strain CHS5, active compounds read low 1 | S. cerevisiae deletion strains, locus YLR342W, strain FKS1 (second series), active compounds read low 0.95 | S. cerevisiae deletion strains, locus YLR342W, strain FKS1, active compounds read low 0.995 | S. cerevisiae deletion strains, locus YLR357W, strain rsc2, active compounds read low 0.968 | S. cerevisiae deletion strains, locus YLR370C, strain arc18, active compounds read low 0.979 | S. cerevisiae deletion strains, locus YLR371W, strain rom2, active compounds read low 1.01 | S. cerevisiae deletion strains, locus YLR384C, strain iki3, active compounds read low 0.981 | S. cerevisiae deletion strains, locus YLR418C, strain cdc73, active compounds read low 1.02 | S. cerevisiae deletion strains, locus YML016C, strain PPZ1, active compounds read low 0.992 | S. cerevisiae deletion strains, locus YML032C, strain rad52, active compounds read low 1.02 | S. cerevisiae deletion strains, locus YML120C, strain ndi1, active compounds read low 0.985 | S. cerevisiae deletion strains, locus YML124C, strain tub3, active compounds read low 1.01 | S. cerevisiae deletion strains, locus YMR058W, strain fet3, active compounds read low 0.984 | S. cerevisiae deletion strains, locus YMR078C, strain ctf18, active compounds read low 1.01 | S. cerevisiae deletion strains, locus YMR125W, strain sto1, active compounds read low 0.993 | S. cerevisiae deletion strains, locus YMR129W, active compounds read low 1 | S. cerevisiae deletion strains, locus YMR205C, strain PFK2, active compounds read low 0.957 | S. cerevisiae deletion strains, locus YMR223W, strain ubp8, active compounds read low 0.975 | S. cerevisiae deletion strains, locus YMR231W, strain pep5, active compounds read low 1 | S. cerevisiae deletion strains, locus YMR263W, strain SAP30, active compounds read low 1.02 | S. cerevisiae deletion strains, locus YMR307W, strain GAS1, active compounds read low 0.984 | S. cerevisiae deletion strains, locus YNL067W, strain RPL9B, active compounds read low 1.01 | S. cerevisiae deletion strains, locus YNL071W, strain lat1, active compounds read low 1.02 | S. cerevisiae deletion strains, locus YNL128W, strain TEP1, active compounds read low 0.982 | S. cerevisiae deletion strains, locus YNL153C, strain GIM3, active compounds read low 1.02 | S. cerevisiae deletion strains, locus YNL183C, strain NPR1, active compounds read low 0.944 | S. cerevisiae deletion strains, locus YNL209W, strain ssb2, active compounds read low 1 | S. cerevisiae deletion strains, locus YNL233W, strain BNI4, active compounds read low 0.992 | S. cerevisiae deletion strains, locus YNL248C, strain rpa49, active compounds read low 0.989 | S. cerevisiae deletion strains, locus YNL250W, strain rad50, active compounds read low 0.996 | S. cerevisiae deletion strains, locus YNL271C, strain bni1, active compounds read low 1.01 | S. cerevisiae deletion strains, locus YNL298W, strain CLA4, active compounds read low 0.997 | S. cerevisiae deletion strains, locus YNL307C, strain MCK1, active compounds read low 1.01 | S. cerevisiae deletion strains, locus YNL322C, strain KRE1 (second series), active compounds read low 0.976 | S. cerevisiae deletion strains, locus YNL322C, strain KRE1, active compounds read low 0.991 | S. cerevisiae deletion strains, locus YNR049C, strain mso1, active compounds read low 0.997 | S. cerevisiae deletion strains, locus YNR052C, strain pop2, active compounds read low 0.979 | S. cerevisiae deletion strains, locus YOL006C, strain TOP1, active compounds read low 0.992 | S. cerevisiae deletion strains, locus YOL012C, strain htz1 1.19 | S. cerevisiae deletion strains, locus YOL147C, strain pex11, active compounds read low 1.01 | S. cerevisiae deletion strains, locus YOR001W, strain rrp6, active compounds read low 0.97 | S. cerevisiae deletion strains, locus YOR061W, strain CKA2, active compounds read low 0.991 | S. cerevisiae deletion strains, locus YOR069W, strain VPS5, active compounds read low 1 | S. cerevisiae deletion strains, locus YOR070C, strain gyp1, active compounds read low 0.995 | S. cerevisiae deletion strains, locus YOR080W, strain dia2, active compounds read low 0.991 | S. cerevisiae deletion strains, locus YOR083W, strain WHI5, active compounds read low 0.97 | S. cerevisiae deletion strains, locus YOR106W, strain vam3, active compounds read low 0.987 | S. cerevisiae deletion strains, locus YOR136W, strain idh2, active compounds read low 1 | S. cerevisiae deletion strains, locus YOR144C, strain elg1, active compounds read low 1 | S. cerevisiae deletion strains, locus YOR184W, strain ser1, active compounds read low 1.01 | S. cerevisiae deletion strains, locus YOR231W, strain MKK1, active compounds read low 0.978 | S. cerevisiae deletion strains, locus YOR265W, strain rbl2, active compounds read low 0.986 | S. cerevisiae deletion strains, locus YOR270C, strain vph1, active compounds read low 0.963 | S. cerevisiae deletion strains, locus YOR290C, strain snf2, active compounds read low 0.963 | S. cerevisiae deletion strains, locus YOR316C, strain cot1, active compounds read low 1 | S. cerevisiae deletion strains, locus YPL051W, strain arl3, active compounds read low 0.963 | S. cerevisiae deletion strains, locus YPL055C, strain LGE1, active compounds read low 0.994 | S. cerevisiae deletion strains, locus YPL078C, strain atp4, active compounds read low 0.972 | S. cerevisiae deletion strains, locus YPL106C, strain sse1, active compounds read low 0.956 | S. cerevisiae deletion strains, locus YPL240C, strain hsp82, active compounds read low 0.981 | S. cerevisiae deletion strains, locus YPL241C, strain CIN2, active compounds read low 1 | S. cerevisiae deletion strains, locus YPL256C, strain CLN2, active compounds read low 0.994 | S. cerevisiae deletion strains, locus YPR119W, strain clb2, active compounds read low 0.999 | S. cerevisiae deletion strains, locus YPR141C, strain kar3, active compounds read low 1.01 | S. cerevisiae deletion strains, locus YPR163C, strain tif3, active compounds read low 1.02 | S. cerevisiae deletion strains, locus YPR167C, strain met16, active compounds read low 1 | S. cerevisiae deletion strains, strain wtn01, active compounds read low 1.01 | S. cerevisiae strains, strain wild type, active compounds read low 0.99
